Peg3 promoter: Peg3 promoter-driven luciferase inhibitors, primary screen, cell-based, HeLa, luciferase luminescence | HeLa PEG-Prom luciferase reporter, overnight | inhibition, % at 20 µM | hit rate 1.7% among 360,000 | AID 588405, 2011;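 active = inhibition of at least 50% at 20 µM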
MITF TRPM1 inh: inhibitors of MITF-dependent TRPM1 promoter reporter, primary screen, cell-based, SK-MEL-5, single point, luciferase | SK-MEL-5 TRPM1 promoter luciferase, 24 h | hit rate 0.83% among 330,000 | inhibition, % at 12.5 µM;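 active = mean inhibition across replicates of 60% or more, whatever share of single replicates reaches that level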
KKLEB cytotox: cytotoxicity in KKLEB CF airway cells, primary screen, cytotoxicity control for CF NF-kB inhibitor project, cell-based, uHTS, fluorescence assay plates. hit rate 0.36% among 360,000. activity change (cytotoxicity), % at 5 µM. AID 602141, 2011. KKLEB CF airway cells viability, ATPlite luminescence, overnight; stronger effect = lower value; cells stimulated with P. aeruginosa culture filtrate;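 active = corrected activity change at or below -50% at 5 µM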
HIF-2a inh: HIF-2a reporter inhibitors, primary screen, luminescence, 786-0 RCC cells. inhibition, % at 18.8 µM. 786-0 RCC cells HIF-2a reporter, luciferase luminescence, overnight. hit rate 0.72% among 360,000;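 active = inhibition of the luminescence signal of 40% or more relative to plate controls, in a single-dose primary screen at 18.75 µM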
ABHD5-PLIN5 inh: ABHD5-PLIN5 interaction inhibitors, primary screen, cell lysate, split luciferase complementation, luminescence. Perilipin-5 (Homo sapiens) + 1-acylglycerol-3-phosphate O-acyltransferase ABHD5 (Homo …. Split G. princeps luciferase complementation, 4 h. inhibition, % at 4 µM. hit rate 0.78% among 360,000;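 active = inhibition above the mean inhibition across every tested compound plus 3 SD, cut at about 22% in these data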
Target sequence (Q00G26 whole entry, looked up): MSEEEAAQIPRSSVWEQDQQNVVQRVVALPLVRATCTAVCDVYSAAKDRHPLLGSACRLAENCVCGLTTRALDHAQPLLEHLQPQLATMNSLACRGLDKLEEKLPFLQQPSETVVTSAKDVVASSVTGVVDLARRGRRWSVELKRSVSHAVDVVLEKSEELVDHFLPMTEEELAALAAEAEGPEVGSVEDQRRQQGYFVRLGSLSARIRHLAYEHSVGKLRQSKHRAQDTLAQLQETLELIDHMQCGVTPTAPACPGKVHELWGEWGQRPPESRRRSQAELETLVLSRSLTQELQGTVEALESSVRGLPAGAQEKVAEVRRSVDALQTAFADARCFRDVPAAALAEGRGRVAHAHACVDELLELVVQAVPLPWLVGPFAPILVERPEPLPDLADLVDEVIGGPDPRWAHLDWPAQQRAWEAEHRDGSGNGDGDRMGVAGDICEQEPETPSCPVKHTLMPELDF
Target sequence (Q8WTS1 whole entry, looked up): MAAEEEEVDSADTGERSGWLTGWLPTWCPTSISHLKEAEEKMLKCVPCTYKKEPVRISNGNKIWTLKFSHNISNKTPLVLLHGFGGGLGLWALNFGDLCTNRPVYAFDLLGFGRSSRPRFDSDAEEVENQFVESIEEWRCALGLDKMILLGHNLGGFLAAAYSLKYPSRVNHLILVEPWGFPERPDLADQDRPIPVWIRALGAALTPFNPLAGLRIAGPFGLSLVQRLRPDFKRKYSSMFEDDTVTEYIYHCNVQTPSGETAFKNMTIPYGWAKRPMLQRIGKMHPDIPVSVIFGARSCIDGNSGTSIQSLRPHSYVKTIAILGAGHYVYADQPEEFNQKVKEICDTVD
CF NFkB block: inhibitors of PAF-induced NF-kB signaling, primary screen, cell-based, GFP fluorescence, uHTS; inhibition, % at 5 µM; KKLEB NF-kB-GFP reporter, GFP fluorescence overnight; hit rate 0.86% among 360,000;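 active = at least 50% inhibition at 5 µM, scaled per plate between neutral and stimulator controls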;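 also: PAF is a Pseudomonas aeruginosa culture filtrate used as stimulus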
A number is an active result; . = inactive; / = no result shown. Most compounds without a hit are left out; they make up all but 3.1% or so of the library.

SMILES	Peg3 promoter	MITF TRPM1 inh	KKLEB cytotox	HIF-2a inh	ABHD5-PLIN5 inh	CF NFkB block
Cc1cccc(C)c1NC(=O)CN(C)C(=O)c1ccccc1Sc1ccccc1C#N	.	.	.	.	.	.
COc1cc(NC(=O)CN2C(=O)CN(C)C2=O)c(C)cc1[N+](=O)[O-]	.	.	.	.	.	.
CCOc1ccc(NC(=O)NC(=O)N(C(C)C)S(C)(=O)=O)cc1	.	.	.	.	.	.
O=C(COc1ccc2c(c1)OCO2)Nc1ccccc1F	.	.	.	.	.	.
CN1CCN(C2=C(Cl)C(=O)c3ccccc3C2=O)CC1	65	100	.	.	.	.
COc1ccc(-c2noc(N3CCC(C(=O)NCCCN4CCCCC4)CC3)n2)cc1	.	/	.	.	.	.
COc1ccc2[nH]c3c(c2c1)CCN1C(=O)C(CC(=O)NCc2ccco2)C[C@H](C(=O)N(C(C)C)C(C)C)[C@@]31C (some centres undefined)	.	.	.	.	.	.
COc1ccc(/C=N/Nc2nnc(-c3ncc[nH]3)c3ccccc23)cc1	.	.	.	.	.	.
CCOC(=O)C1(CCOc2ccccc2)CCN(Cc2ccc(OCC)c(CO)c2)CC1	.	.	.	.	.	.
N/C(=N\OC(=O)c1cccc([N+](=O)[O-])c1)c1ccccn1	.	.	.	.	.	.
COc1ccc(S(=O)(=O)N/N=C(/C)c2ccncc2)c(OC)c1	.	.	.	.	.	.
C[C@@H](NCCCn1ccc(NC(=O)OCc2ccccc2)nc1=O)c1cccc2ccccc12	71	.	.	.	.	.
Nc1ncnc2c(C3OC(CO)C(O)C3O)scc12 (centres undefined)	90	83	.	50	.	.
Cc1ccc(S(=O)(=O)N2CCOCC2)cc1NC(=O)c1cc2ccccc2oc1=O	.	.	.	.	.	.
Cc1noc2ncnc(Sc3ccc(Cl)cc3)c12	101.7	.	.	.	.	.
CCOc1ccc(CCN2C(=S)N([C@@H](Cc3ccc(O)cc3)CN3CCC[C@@H]3CN3C(=S)NC[C@@H]3CC(C)C)C[C@@H]2Cc2ccccc2)cc1	.	/	.	.	.	.
NCC1CCN(c2nc3ccccc3c3c2CCCC3)CC1	102.1	.	.	.	.	.
COc1ccc(-n2c(O)c(C=Nc3ccccc3)c3ccccc3c2=O)cc1	.	.	-51.7	.	.	.
C[C@H]1CN([C@@H](C)CO)C(=O)CCCn2nncc2CO[C@@H]1CN(C)Cc1ccccc1C(F)(F)F	.	/	.	.	.	.
C=CC[C@@H](CC(=O)N(CCO)Cc1ccccc1)C(=O)N[C@H](COC(=O)[C@@H](CC=C)Cc1ccc(F)cc1)Cc1c[nH]c2ccccc12	55.0	.	.	.	.	.
O=c1cc(-c2ccccc2Cl)oc2c(NS(=O)(=O)c3cccs3)ccc(O)c12	.	.	.	.	.	52.1
O=C(CCNS(=O)(=O)c1ccccc1)N1CCN(c2ccccc2)CC1	.	.	.	.	.	.
CSc1nc(-c2ccccc2)nc(C(C)C)n1	.	.	.	.	.	.
O=C(COc1ccc([N+](=O)[O-])cc1)Nc1ccc(C(=O)NCc2cccnc2)cc1	75	.	.	.	.	.
O=C(NC(c1ccccc1)c1ccc2ccccc2n1)C1CCN(CCOc2ccc(Cl)cc2Cl)CC1 (centres undefined)	102	/	.	.	.	.
SMILES	Peg3 promoter	MITF TRPM1 inh	KKLEB cytotox	HIF-2a inh	ABHD5-PLIN5 inh	CF NFkB block
O=C(CCCN1C(=O)/C(=C\c2cccc(Br)c2)SC1=S)Nc1cccnc1	96	.	.	61	.	.
CC(=O)OCC(=O)[C@@]1(O)CC[C@H]2[C@@H]3CCC4=CC(=O)CC[C@]4(C)[C@H]3[C@@H](O)C[C@@]21C	.	.	.	.	.	64
O=C1Nc2ccccc2-c2nnnn2C1N1CCC(Cc2ccccc2)CC1 (centres undefined)	/	/	/	.	.	/
Cc1ccc(C(=O)Nc2nn(C)c3cccc(F)c23)cc1	.	/	.	.	.	.
CC(NCc1ccc(-c2ccccc2)cc1)C(O)c1ccccc1 (centres undefined)	74.5	.	.	.	.	.
Cc1ccc(C)c(NC(=S)NC(NC(=O)Cc2cccc3ccccc23)C(Cl)(Cl)Cl)c1 (centres undefined)	94	77	-70	.	.	71
NC(=S)NNC(=O)[C@@H]1CCCC[C@@H]1C(=O)O	.	.	.	.	.	.
CCc1cccc(CC)c1NC(=O)C(CC)Sc1nc2ccncc2[nH]1 (centres undefined)	.	/	.	.	.	.
CCN(CC)S(=O)(=O)c1cc(NC(=O)CSc2nc3c(cc2C#N)C(=O)CC(C)(C)C3)ccc1C	54.0	.	.	.	.	.
OC(c1ccc(-c2ccccc2)cc1)c1ncc(-c2ccc(F)cc2)[nH]1 (centres undefined)	.	/	.	.	.	.
COC(=O)CN1C(=O)[C@H]2[C@@H](/C=C/c3ccccc3)N3C(=O)CN(CCO)C(=O)[C@@]3(Cc3ccccc3)[C@H]2C1=O	.	.	.	.	.	.
Cn1cccc1C(=O)NNC(=O)COc1ccc(C#N)cc1	74.1	.	.	.	.	.
O=[N+]([O-])c1cccc(SSc2cccc([N+](=O)[O-])c2)c1	.	.	.	.	35.6	.
CC(C)n1c(O)c(/C=C2\C=NN=C2c2ccccc2)sc1=S	.	.	.	.	.	58.4
CCOC(=O)c1c(CSc2ccc(CC)cc2)oc2ccc(O)c(CN(C)C)c12	97.6	.	.	.	.	.
CCN(CC(=O)Nc1ccc(OC)cc1)C(=O)c1ccc2c(c1)NC(=O)CS2	.	.	.	.	.	.
CC(Oc1ccc([N+](=O)[O-])cc1)C(=O)NCCCN1CCOCC1 (centres undefined)	.	.	.	.	.	.
CC(C)Cc1nnc(NC(=O)CSc2nc(-c3ccccc3)cc(=O)[nH]2)s1	.	.	.	.	.	.
CCOc1ccc(C(=O)Nc2cc(-c3nc4ccccc4[nH]3)ccc2Cl)cc1[N+](=O)[O-]	62.1	.	-53.4	.	.	.
Cc1nc(C(=O)N2CCC(C)(C(=O)NS(=O)(=O)C3CC3)C2)c(C)o1 (centres undefined)	.	/	.	.	.	.
CCOC(=O)c1c(-c2ccccc2)oc2ccc(O)c(CN3CCN(C)CC3)c12	54	.	.	.	.	.
Cc1ccc(-c2csc(NC(=O)C[n+]3cc(-c4ccccc4)n4c3CCC4)n2)cc1	.	/	.	.	.	.

Screening data: PubChem, several laboratories
